Screens: PubChem BioAssay, several laboratories
ERa coact inh = ER-alpha (human) coactivator binding inhibition; P03372; TR-FRET ER-alpha LBD / SRC-1 peptide, estradiol-bound; inhibition, % at 25.6 µM; hit rate 1.7% among 86,000; AID 629; in the data active means inhibition above about 50%;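 further: 0% = receptor plus peptide control and 100% = peptide only without receptor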
Target sequence (P03372 whole entry, looked up, the tested form may be a part): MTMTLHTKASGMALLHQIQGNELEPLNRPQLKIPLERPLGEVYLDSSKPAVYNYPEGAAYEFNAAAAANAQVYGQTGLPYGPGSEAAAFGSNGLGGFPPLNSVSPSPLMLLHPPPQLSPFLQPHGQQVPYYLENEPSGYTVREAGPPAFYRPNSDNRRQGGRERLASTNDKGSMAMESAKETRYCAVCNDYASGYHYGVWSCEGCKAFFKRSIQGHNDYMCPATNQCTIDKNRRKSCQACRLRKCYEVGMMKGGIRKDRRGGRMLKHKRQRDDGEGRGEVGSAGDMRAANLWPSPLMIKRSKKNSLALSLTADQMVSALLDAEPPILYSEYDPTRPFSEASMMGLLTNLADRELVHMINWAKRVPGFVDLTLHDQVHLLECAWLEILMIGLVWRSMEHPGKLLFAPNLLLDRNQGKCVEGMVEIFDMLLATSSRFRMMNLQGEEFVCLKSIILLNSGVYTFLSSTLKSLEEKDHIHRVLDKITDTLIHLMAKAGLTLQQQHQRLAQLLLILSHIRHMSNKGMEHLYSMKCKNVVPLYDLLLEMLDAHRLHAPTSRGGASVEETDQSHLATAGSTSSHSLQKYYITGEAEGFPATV
Plk1 PBD FP = inhibitors of human Plk1 polo box domain binding. inhibition, %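 (tested at about 20 µM)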. Plk1 PBD phosphopeptide binding, fluorescence polarization. P53350. hit rate 0.13% among 97,000; in the data active means inhibition above about 34%, passing the limit was not always enough
Smad3 FoxH1 inh = Smad3 (human) transcription factor binding inhibition; P84022; TR-FRET Smad3/Dy647-FoxH1 peptide binding, europium anti-His; inhibition, % at 25 µM; hit rate 0.29% among 88,000; AID 630;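 active means compounds that reduce the energy-transfer binding signal between the protein and its labelled peptide by more than half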;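 further: 0% = Smad3 plus labelled peptide maximal FRET and 100% = peptide-only background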
ERa coact pot = ER-alpha (human) coactivator binding potentiation; hit rate 1.3% among 86,000; P03372; AID 639; coactivator binding (% of control), % at 25.6 µM; TR-FRET ERalpha-LBD/SRC-Cy5 coactivator binding, 2 h; 100 = basal binding, no effect; in the data active means activity above about 200%;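 further: binding measured in presence of low estradiol as agonist stimulus; 0% = peptide alone without receptor and 100% = receptor with peptide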
ERb SRC1 inh = blocks coactivator binding to human estrogen receptor beta; Q92731; TR-FRET ER-beta LBD / SRC1-Cy5 peptide binding; receptor agonist-loaded with 1 µM estradiol; inhibition, % at 25.6 µM; hit rate 1.3% among 86,000; AID 633;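 active means compounds whose percent inhibition of the receptor-coactivator binding signal exceeds about 50% in the single-dose screen, limit read from the data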;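 further: 0% = receptor plus peptide wells without compound and 100% = peptide-only wells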
PLK1 kinase inh = PLK1 (human) kinase inhibition. AID 619. hit rate 0.53% among 97,000. P53350. inhibition, % at 10 µM. recombinant PLK1 kinase, TR-FRET peptide phosphorylation;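 active means inhibition of 50% or more in the single-concentration screen; inactive means inhibition below 50%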;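 further: 0% = DMSO max control and 100% = H-89 dihydrochloride min control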
Starred values were filed as active, the others as inactive; / = no result given; [ ] = dose if it differs, or a comment. Sampled rows, rich in hits. Any-hit rate of the full collection: about 3.3%.

SMILES	ERa coact inh	Plk1 PBD FP	Smad3 FoxH1 inh	ERa coact pot	ERb SRC1 inh	PLK1 kinase inh
Cc1ccnc(NS(=O)(=O)c2ccc(N=[N+]=[N-])cc2)n1	/	/	-5.1	/	/	/
O=C(Nc1cc(C(F)(F)F)ccc1N1CCOCC1)C1Cc2ccccc2CN1C(=O)c1ccco1 (stereo not given)	91.4*[fluorescence artefact?]	1.9	9.6	13.8	55.0*	-9.1
CCc1nc2ccccc2c(=O)n1NC(=O)c1c(O)c2ccccc2[nH]c1=O	-36.4	/	10.6	272.9*	0.2	/
Cc1c(C)n(C(=O)CN2CCN(c3ccccc3)CC2)c2ccccc12	0.7	13.2	8.8	108.3	-31.8	-14.1
N#Cc1cc(Sc2ccccn2)c(Sc2ccccn2)cc1C#N	-4.7	14.3	2.6	213.5*	-4.1	-15.9
Cc1cccc(-c2nnc(SCC#N)n2-c2cccc(Cl)c2)c1	5.3	-9.7	-1.9	130.9	-8.2	8.4
Cc1ccc(NC(=O)CN2C(=O)S/C(=C/c3ccc(-c4cc(C(=O)O)ccc4C)o3)C2=O)cc1C	66.1*	19.5	4.3	237.1*[fluorescence artefact?]	72.6*	11.4
Cc1ccc(NS(=O)(=O)c2ccc(OCC(=O)NCc3ccco3)cc2)cc1	-12.0	15.7	10.3	97.3	-7.0	-6.2
N#CC[N+]1(Cc2ccccn2)CCCC1	/	/	0.9	/	/	/
O=C(COC(=O)C1CCCN1C(=O)c1cccs1)Nc1ccc2c(c1)OCO2 (stereo not given)	51.6*[fluorescence artefact?]	-8.8	-5.3	69.7	37.6	8.1
O=C1CC(C(F)(F)C(F)(F)C(F)(F)C(F)F)=Nc2ccccc2N1	-3.0	-2.5	5.9	100.9	11.0	5.7
O=C(Nc1ccc(N2CCCC2)cc1)C(c1ccccc1)c1ccccc1	60.0*	-22.5	7.8	6.7	27.4	-8.6
CC(Sc1cccc(C(F)(F)F)c1)C(=O)NC(N)=O (stereo not given)	-7.3	/	3.8	114.8	-5.8	/
COc1cc2c(cc1NC(=O)CN1CCN(S(=O)(=O)c3ccccc3F)CC1)oc1ccccc12	44.2	12.6	-3.7	188.6	35.1	-12.9
COc1cc(NC(=O)c2cccs2)c(C(=O)OCC(=O)NCc2ccco2)cc1OC	79.0*	/	6.1	88.8	41.9	/
CCOC(=O)c1c(C#N)c(SCC(=O)Nc2ccc(OC)cc2)nc2c1CN(CC)CC2	-2.2	6.1	-8.9	262.1*	-1.0	-6.4
CCCCc1cc(=O)oc2cc(OCC(=O)N3CCc4ccccc43)ccc12	17.6	-17.4	8.2	200.4*	15.5	-18.5
COc1ccc(NC(=O)COC(=O)[C@@H]2CCCN2C(=O)c2cccs2)cc1	/	5.2	/	/	/	-19.8
COc1ccc(CCn2c(=S)[nH]c3cc(C(=O)NCc4ccco4)ccc3c2=O)cc1OC	71.5*[fluorescence artefact?]	-10.9	15.7	87.8	54.8*[fluorescence artefact?]	-11.6
CC(C)C(=O)Nc1ccc(N2CCCC2)cc1	25.4	-13.7	4.7	60.2	39.5	-7.0
CC[N+](C)(CC)CCN1C(=O)c2ccccc2S1(=O)=O	/	/	21.1	/	/	/
CN(C)CCCc1c2ccccc2nc2ccc(Cl)cc12	/	/	2.0	/	/	/
O=C(Nc1nc(-c2cc3ccccc3oc2=O)cs1)c1ccco1	27.2	/	3.8	279.8*[fluorescence artefact?]	39.8	/
NC(=O)c1nnn(Cc2cc(Cl)c(C(=O)c3ccc(Cl)cc3)c(Cl)c2)c1N	/	/	4.8	/	/	/
COC(=O)c1cc(OC)c(OC)cc1NC(=O)CSc1ccccc1	/	24.6	/	/	/	-2.3
SMILES	ERa coact inh	Plk1 PBD FP	Smad3 FoxH1 inh	ERa coact pot	ERb SRC1 inh	PLK1 kinase inh
CC(=O)c1cccc(NC(=O)CN(c2ccccc2)S(C)(=O)=O)c1	27.6	/	58.4*	710.8*[fluorescence artefact?]	47.5	/
Cc1ccc(-c2nn3c(-c4ccco4)nnc3c3ccccc23)cc1S(=O)(=O)NCC1CCCO1 (stereo not given)	55.4*[fluorescence artefact?]	14.2	-4.2	218.3*	29.6	-6.6
OC1(c2cccc(C(F)(F)F)c2)CCNCC1	15.6	5.3	-7.0	86.4	69.9*[fluorescence artefact?]	-0.5
CN1CCN(CC(=O)Nc2cccc3ccccc23)CC1	/	/	-5.7	/	/	/
O=C1c2ccccc2-c2onc3ccc(Oc4ccccc4)c1c23	76.3*[fluorescence artefact?]	-68.7	10.6	59.8	41.2	16.6
Cn1c(C(=O)OC(C(=O)NC2CCCC2)c2ccncc2)cc2sccc21 (stereo not given)	18.3	3.8	6.0	90.0	24.6	-1.7
O=C(C1CC1)N1CCc2cc(S(=O)(=O)N3CCOCC3)ccc21	6.2	15.8	-12.3	84.6	12.0	68.6*
COc1ccc(C(C)=O)c2c(O)cccc12	-0.5	8.1	2.7	121.9	2.3	-4.8
O=C(c1cc(Br)ccc1O)c1cc(Br)ccc1O	/	/	10.8	/	/	/
Cc1cc(-c2ccc(N3C(=O)CCC3=O)c(C)c2)ccc1N1C(=O)CCC1=O	-7.2	11.2	0.6	106.5	62.6*	-0.4
CCCCNC(=O)c1c(N)n(/N=C/c2ccccn2)c2nc3ccccc3nc12	/	-17.9	/	/	/	-4.8
CSC1=N/C(=C\c2ccc(Br)o2)C(=O)S1	68.7*	-13.5	8.3	34.0	71.7*	-4.8
CCCCn1c2nc3ccccc3nc2c2c(=O)n(CCC(C)C)cnc21	-1.0	0.3	-5.2	95.5	10.0	-0.3
O=C(O)[C@@H](O)[C@@H](O)[C@H](O)[C@H](O)CO	/	/	-2.4	/	/	/
COc1ccc(-c2cc(C(=O)NCCN3CCOCC3)c3ccccc3n2)cc1	-6.5	-21.4	10.4	101.6	-1.9	7.5
CCc1ccc(CNc2ccc(N3CCN(C(C)=O)CC3)cc2)cc1	4.4	-12.2	11.2	89.3	18.5	-7.5
COc1cccc(-c2nnc(NC(=O)Cc3cccs3)s2)c1	63.1*	-2.2	4.9	129.3	50.0	-10.0
CCOC(=O)Cc1csc(NC(=O)CCCN2C(=O)c3ccccc3C2=O)n1	2.6	-21.8	-2.9	109.5	-12.9	-13.3
Cc1cc(=O)oc2cc(OCC(=O)OCC(=O)N3CCc4ccccc43)ccc12	14.7	9.0	4.9	176.8	9.8	-7.9
CN(C)C[C@H]1CCC[C@@H](CN(C)C)C1=O	/	/	8.4	/	/	/
COCc1[nH]nc2c1C(c1cc(OC)c(O)c(OC)c1)C(C#N)=C(N)O2 (stereo not given)	-2.8	/	-11.6	102.9	-1.5	/
COC(=O)c1sc2ncn(-n3c(C)ccc3C)c(=O)c2c1C	-5.9	-10.2	59.8*	105.9	-15.9	-12.3
CCOC(=O)c1cnc2c(C#N)c(C)nn2c1-c1ccccc1	-8.4	9.9	-0.4	107.6	-7.0	64.2*
CC(=O)OCC(=O)[C@@]12OC(C)(C)O[C@@H]1C[C@H]1[C@H]3CC=C4C[C@@H](O)CC[C@]4(C)[C@@H]3CC[C@@]12C	/	/	98.2*	/	/	/
CN(C)Cc1cc(C(C)(C)C)ccc1-c1ccc(C(C)(C)C)cc1CN(C)C	/	/	69.9*	/	/	/
Cc1nc2ccc(S(=O)(=O)NCC(=O)NCc3ccc4c(c3)OCO4)cc2s1	6.5	-9.7	-3.5	97.3	0.7	-10.8
O=C(Nc1ccccc1)C1Cc2ccccc2CN1C(=O)c1ccco1 (stereo not given)	/	-0.4	/	/	/	-19.7
O=C(O)NCc1ccccc1 (tested in a mixture with another compound)	/	/	-8.7	/	/	/
C/C(N)=C(/C#N)C(=O)CSc1nnc(-c2ccc3c(c2)OCO3)o1	/	-15.9	/	/	/	18.6
